This is an account of results in the supplement of paper PMC11537057.

Counter-ions that a name gives are not always drawn. ± gives the standard deviation of the averaged measurements. Whole data set: some 1,700 compounds, median “cell number in HSV-1-infected wells relative to infected DMSO wells (H2B-RFP signal)” near 100, cut for the highest 2% near 140. For the sample, the highest values were picked, then their nearest neighbours and some compounds at random.

This assay has as its system A549 infected with HSV-1. As to the kind of experiment: cell number in HSV-1-infected wells relative to infected DMSO wells (H2B-RFP signal); higher = more surviving cells (uninfected or antiviral-protected wells give about 200%; low = toxicity). The conditions noted are these: 10 µM; 48 h; MOI: 0.1. The protocol:
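Selleck FDA-approved library (L1300) screened in duplicate at 10 µM on A549 H2B-mRuby cells in 384-well plates, infected with HSV-1 strain 17 YFP-ICP4 at MOI 0.1 one hour before drug addition. Imaged after 2 days at 37°C. Cell growth (H2B-RFP) and infection (ICP4-YFP) are expressed as % of DMSO-treated wells. Hits: growth >90% and infection <20% of DMSO.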
As for `O=C(c1ccc(F)cc1)C1CCN(CCn2c(=O)[nH]c3ccccc3c2=O)CC1` [Ketanserin], the “cell number in HSV-1-infected wells” value was 124.4 ± 0.22%.

`COc1cc(NC(C)CCCN)c2ncccc2c1` (configuration not stated) [Primaquine Diphosphate]: the “cell number in HSV-1-infected wells” value came to 118 ± 8%.

Consider `Cc1cccc(C)c1OCC(=O)N[C@@H](Cc1ccccc1)[C@@H](O)C[C@H](Cc1ccccc1)NC(=O)[C@H](C(C)C)N1CCCNC1=O` [Lopinavir], for which the “cell number in HSV-1-infected wells” value was determined as 85.9 ± 22%.

In the case of `NCCNc1ccc(NCCN)c2c1C(=O)c1ccncc1C2=O` [Pixantrone Maleate], the “cell number in HSV-1-infected wells” value was determined as 36.1 ± 10%.

With `O=C1Nc2ccc(Cl)cc2[C@@](C#CC2CC2)(C(F)(F)F)O1` [Efavirenz], the “cell number in HSV-1-infected wells” value is 10.6 ± 3.5%.

On to `CCOC(CN1CCN(CC(C)C(=O)c2ccccc2)CC1)c1ccccc1` (configuration not stated) [Eprazinone 2HCl], for which the “cell number in HSV-1-infected wells” value came out at 108.9 ± 1%.

On to `CC1=C(/C=C/C(C)=C/C=C/C(C)=C\C(=O)O)C(C)(C)CCC1` [Isotretinoin], for which the “cell number in HSV-1-infected wells” value came out at 98.64 ± 0.63%.

For `COc1ccc(NC(=O)c2ccc(C(=N)N(C)C)cc2)c(C(=O)Nc2ccc(Cl)cn2)c1` [Betrixaban], the “cell number in HSV-1-infected wells” value amounted to 150 ± 40%.

In the case of `COc1ccc2c(c1)c(CC(=O)O)c(C)n2C(=O)c1ccc(Cl)cc1` [Indomethacin], the “cell number in HSV-1-infected wells” value came to 119 ± 12%.

`COc1ccc(NC(=O)c2ccc(C(=N)N(C)C)cc2)c(C(=O)Nc2ccc(Cl)cn2)c1` [Betrixaban maleate]: the “cell number in HSV-1-infected wells” value was 130 ± 48%.

In the case of `COc1ccc2c(c1)c(CC(=O)O)c(C)n2C(=O)c1ccc(Cl)cc1` [Indometacin Sodium], the “cell number in HSV-1-infected wells” value came out at 69.9 ± 22%.

In the case of `CCCOC(C(=O)OC1CCN(C)CC1)(c1ccccc1)c1ccccc1` [Propiverine hydrochloride], the “cell number in HSV-1-infected wells” value was determined as 102 ± 5%.

As to `COC(=O)c1ccc2c(C(=Nc3ccc(N(C)C(=O)CN4CCN(C)CC4)cc3)c3ccccc3)c(O)[nH]c2c1` [Nintedanib Ethanesulfonate Salt], the “cell number in HSV-1-infected wells” value worked out at 91.8 ± 4.1%.

Turning to `CC(C)OC(=O)CCC/C=C\C[C@@H]1[C@@H](/C=C/C(F)(F)COc2ccccc2)[C@H](O)C[C@@H]1O` [Tafluprost], the “cell number in HSV-1-infected wells” value was determined as 83.4 ± 27%.

With `CC#CCn1c(N2CCC[C@@H](N)C2)nc2c1c(=O)n(Cc1nc(C)c3ccccc3n1)c(=O)n2C` [Linagliptin], the “cell number in HSV-1-infected wells” value stood at 95.4 ± 6.9%.

Take `Cc1c(C(N)=O)cc([N+](=O)[O-])cc1[N+](=O)[O-]` [Dinitolmide]: the “cell number in HSV-1-infected wells” value is 145 ± 18%.

On to `NC(=O)c1ccc(I)c([N+](=O)[O-])c1` [Iniparib (BSI-201)], for which the “cell number in HSV-1-infected wells” value worked out at 66.8 ± 6.8%.

On to `NC(=O)c1cc(N2CC2)c([N+](=O)[O-])cc1[N+](=O)[O-]`, for which the “cell number in HSV-1-infected wells” value was found to be 74.6 ± 11%.

For `C#Cc1cccc(Nc2ncnc3cc4c(cc23)OCCOCCOCCO4)c1` [Icotinib], the “cell number in HSV-1-infected wells” value turned out to be 113 ± 1.4%.

Turning to `CCCCCCCCN=c1ccn(CCCCCCCCCCn2ccc(=NCCCCCCCC)cc2)cc1` [Octenidine Dihydrochloride], the “cell number in HSV-1-infected wells” value was 14.6 ± 4.9%.

For the molecule `CC(=O)OCC(CCn1cnc2cnc(N)nc21)COC(C)=O` [Famciclovir], the “cell number in HSV-1-infected wells” value amounted to 104 ± 3.7%.

As for `Nc1nc(O)c2ncn(CCC(CO)CO)c2n1` [Penciclovir], the “cell number in HSV-1-infected wells” value amounted to 205 ± 4.4%.

Consider `OC[C@H]1O[C@@H](O[C@@H]2[C@@H](CO)OC(O)(CO)[C@H]2O)[C@H](O)[C@@H](O)[C@H]1O` (mixture of isomers) [Lactulose], for which the “cell number in HSV-1-infected wells” value was 115 ± 1.3%.

As to `C(=C\c1ccccc1)/CN1CCN(C(c2ccccc2)c2ccccc2)CC1` [Cinnarizine], the “cell number in HSV-1-infected wells” value came to 117 ± 4.5%.

Consider `CN1CCN(C(c2ccccc2)c2ccccc2)CC1` [Cyclizine 2HCl], for which the “cell number in HSV-1-infected wells” value stood at 153 ± 28%.

For `CN1CCC(OC(c2ccccc2)c2ccccc2)CC1` [Diphenylpyraline HCl], the “cell number in HSV-1-infected wells” value was found to be 98.9 ± 17%.

On to `C[N+](C)(C)CCO.O=C([O-])C(O)C(O)C(=O)O` (configuration not stated) [Choline bitartrate], for which the “cell number in HSV-1-infected wells” value turned out to be 124 ± 12%.

For the molecule `COc1cc(C2Oc3cc([C@H]4Oc5cc(O)cc(O)c5C(=O)[C@@H]4O)ccc3OC2CO)ccc1O` (some centres not stated) [Silibinin], the “cell number in HSV-1-infected wells” value came to 95.4 ± 7%.

On to `C=C[C@@H]1C[C@]1(NC(=O)[C@@H]1C[C@@H](Oc2ncc(OC)c3ccc(Cl)cc23)CN1C(=O)[C@@H](NC(=O)OC(C)(C)C)C(C)(C)C)C(=O)NS(=O)(=O)C1CC1` [Asunaprevir], for which the “cell number in HSV-1-infected wells” value is 94.5 ± 22%.

As to `CCCCc1nc(C)c(CC(=S)N(C)C)c(=O)n1Cc1ccc(-c2ccccc2-c2nnn[nH]2)cc1` [Fimasartan], the “cell number in HSV-1-infected wells” value was 88.2 ± 16%.

In the case of `Cc1cn(-c2cc(NC(=O)c3ccc(C)c(Nc4nccc(-c5cnccn5)n4)c3)cc(C(F)(F)F)c2)cn1` [Radotinib], the “cell number in HSV-1-infected wells” value worked out at 64.4 ± 25%.

Regarding `N[C@@H](Cc1c[nH]c2ccc(O)cc12)C(=O)O` [5-hydroxytryptophan (5-HTP)], the “cell number in HSV-1-infected wells” value was determined as 121 ± 13%.

For `O=C(O)c1ccc(NC(=O)[C@H](Cc2ccc(O)cc2)NC(=O)c2ccccc2)cc1` [Bentiromide], the “cell number in HSV-1-infected wells” value is 101 ± 29%.

Regarding `C=C(c1ccc(C(=O)O)cc1)c1cc2c(cc1C)C(C)(C)CCC2(C)C` [Bexarotene], the “cell number in HSV-1-infected wells” value came out at 85.7 ± 8.3%.

As to `CC1(C)CCC(C)(C)c2cc(NC(=O)c3ccc(C(=O)O)cc3)ccc21` [Tamibarotene], the “cell number in HSV-1-infected wells” value was found to be 143 ± 7.9%.

Turning to `CCN(CC)C(=O)N1CCN(C)CC1` [Diethylcarbamazine citrate], the “cell number in HSV-1-infected wells” value stood at 89.5 ± 22%.

For `NC(=NCCCCCCN=C(N)N=C(N)Nc1ccc(Cl)cc1)N=C(N)Nc1ccc(Cl)cc1` [Chlorhexidine?2HCl], the “cell number in HSV-1-infected wells” value was 9.11 ± 0.6%.

`O=c1[nH]c(=O)n([C@H]2C[C@H](O)[C@@H](CO)O2)cc1I` [Idoxuridine]: the “cell number in HSV-1-infected wells” value was determined as 175.6 ± 1.1%.

For `Nc1nc(Cl)nc2c1ncn2[C@H]1C[C@H](O)[C@@H](CO)O1` [Cladribine], the “cell number in HSV-1-infected wells” value was 42.1 ± 4.5%.

As for `Cc1cn([C@@H]2C[C@@H](O)[C@H](CO)O2)c(=O)[nH]c1=O` [Telbivudine], the “cell number in HSV-1-infected wells” value turned out to be 102 ± 8.7%.

Turning to `Nc1ncn([C@H]2C[C@H](O)[C@@H](CO)O2)c(=O)n1` [Decitabine], the “cell number in HSV-1-infected wells” value is 166 ± 12%.

Turning to `Nc1ncn([C@@H]2O[C@H](CO)[C@@H](O)[C@H]2O)c(=O)n1` [Azacitidine], the “cell number in HSV-1-infected wells” value turned out to be 98.3 ± 4.2%.

For `O=c1[nH]c(=O)n([C@H]2C[C@H](O)[C@@H](CO)O2)cc1F` [Floxuridine], the “cell number in HSV-1-infected wells” value worked out at 53.3 ± 3.6%.

For the molecule `CC[C@H](C)C(=O)O[C@H]1C[C@H](O)C=C2C=C[C@H](C)[C@H](CC[C@@H](O)C[C@@H](O)CC(=O)O)[C@H]21` [Pravastatin sodium], the “cell number in HSV-1-infected wells” value was 95.3 ± 16%.

Take `NC(=O)c1cn(Cc2c(F)cccc2F)nn1` [Rufinamide]: the “cell number in HSV-1-infected wells” value was determined as 120 ± 12%.

As to `C[C@H]1CNCCCN1S(=O)(=O)c1cccc2cncc(F)c12` [Ripasudil (K-115) hydrochloride dihydrate], the “cell number in HSV-1-infected wells” value was 114 ± 7%.

With `N#Cc1cc(-c2n[nH]c(-c3ccncc3)n2)ccn1` [Topiroxostat], the “cell number in HSV-1-infected wells” value was found to be 111 ± 12%.

For `Cc1ncc([N+](=O)[O-])n1CC(C)O` (configuration not stated) [Secnidazole], the “cell number in HSV-1-infected wells” value was 99.4 ± 14%.

Regarding `NS(=O)(=O)c1cc2c(cc1Cl)N=CNS2(=O)=O` [Chlorothiazide], the “cell number in HSV-1-infected wells” value worked out at 114 ± 25%.

For `C1N2CN3CN1CN(C2)C3` [Methenamine], the “cell number in HSV-1-infected wells” value worked out at 124 ± 25%.

Regarding `COc1ccc2cc(CCC(C)=O)ccc2c1` [Nabumetone], the “cell number in HSV-1-infected wells” value amounted to 97.7 ± 6.2%.

Take `CN1CCN(CCCN2c3ccccc3Sc3ccc(Cl)cc32)CC1` [Prochlorperazine dimaleate salt]: the “cell number in HSV-1-infected wells” value was 124 ± 49%.

On to `CN1CCN(CCCN2c3ccccc3Sc3ccc(Cl)cc32)CC1` [Prochlorperazine Dimaleate], for which the “cell number in HSV-1-infected wells” value came to 163 ± 4.8%.

Turning to `OCCN1CCN(CCCN2c3ccccc3Sc3ccc(Cl)cc32)CC1` [Perphenazine], the “cell number in HSV-1-infected wells” value was 86.76 ± 0.7%.

Take `CN1CCN(CCCN2c3ccccc3Sc3ccc(C(F)(F)F)cc32)CC1` [Trifluoperazine 2HCl]: the “cell number in HSV-1-infected wells” value worked out at 57.5 ± 10%.

For the molecule `CC(C)C(=O)OCC(=O)[C@@]12O[C@H](C3CCCCC3)O[C@@H]1C[C@H]1[C@@H]3CCC4=CC(=O)C=C[C@]4(C)[C@H]3[C@@H](O)C[C@@]12C` [Ciclesonide], the “cell number in HSV-1-infected wells” value is 120 ± 13%.

For the molecule `Cc1onc(-c2c(F)cccc2Cl)c1C(=O)N[C@@H]1C(=O)N2[C@@H]1SC(C)(C)[C@@H]2C(=O)O` [Flucloxacillin sodium], the “cell number in HSV-1-infected wells” value was 111 ± 11%.

Take `Cc1onc(-c2ccccc2Cl)c1C(=O)N[C@@H]1C(=O)N2[C@@H]1SC(C)(C)[C@@H]2C(=O)O` [Cloxacillin Sodium]: the “cell number in HSV-1-infected wells” value came out at 114 ± 15%.

`Cc1onc(-c2c(Cl)cccc2Cl)c1C(=O)N[C@@H]1C(=O)N2[C@@H]1SC(C)(C)[C@@H]2C(=O)O` [Dicloxacillin Sodium]: the “cell number in HSV-1-infected wells” value was determined as 146 ± 32%.

Take `C[C@]12CC[C@@H]3c4ccc(O)cc4C[C@@H](CCCCCCCCC[S+]([O-])CCCC(F)(F)C(F)(F)F)[C@H]3[C@@H]1CC[C@@H]2O` (some centres not stated) [Fulvestrant]: the “cell number in HSV-1-infected wells” value was determined as 74.6 ± 24%.

As to `C[C@@H](O)[C@H]1C(=O)N2C(C(=O)O)=C(S[C@@H]3CN[C@H](CNS(N)(=O)=O)C3)[C@H](C)[C@H]12` [Doripenem Hydrate], the “cell number in HSV-1-infected wells” value was 98.3 ± 14%.

As to `C[C@@H](O)[C@H]1C(=O)N2C(C(=O)O)=C(S[C@@H]3CN[C@H](CNS(N)(=O)=O)C3)[C@H](C)[C@H]12` [Doripenem], the “cell number in HSV-1-infected wells” value is 124 ± 13%.
